PubChem BioAssay (EPA / NIEHS)
Calls of active or inactive are those of the source. How the source made its calls: active means hit-call score of the fitted dose curve at least 0.9, where 1 is the maximum; inactive means score below 0.9.

How the values were obtained:
[1] = IUF_NPC1b_proliferation_BrdU_72hr: Leibniz Research Institute for Environmental Medicine (IUF) 72-hour Neural Progenitor Cell Bromodeoxyuridine (BrdU) Proliferation Assay (NPC1b) (AID 2284207)
Procedure, shortened: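 BrdU luminescence ELISA quantified DNA synthesis over the last 16 h of a 72 h exposure, fitted against DMSO. Primary hNPC spheres from gestational week 16-19 cortex grown with EGF/FGF at 37C, pH 7.2-7.6.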

[2] = IUF_NPC1a_proliferation_area_72hr: Leibniz Research Institute for Environmental Medicine (IUF) 72-hour Neural Progenitor Cell Proliferation Area Assay (NPC1a) (AID 2284208)
Procedure, shortened: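 Read-out: increase in sphere area over 72 h by automated phase-contrast imaging, fitted in positive direction versus DMSO baseline. One hNPC sphere (0.25-0.35 mm) per well in EGF/FGF medium; growth-factor withdrawal served as positive control.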

[3] = IUF_NPC1_viability_72hr: Viability Assessment at 72 hours in the Leibniz Research Institute for Environmental Medicine (IUF) Neural Progenitor Cell Proliferation Assay (NPC1) (AID 2284209)
Procedure, shortened: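 Each well receives one 0.3 mm progenitor sphere from fetal brain cortex; test chemical is added at plating and left three days. Viability comes from alamar blue fluorescence, multiplexed with LDH and BrdU readouts in the same well.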

[4] = CCTE_Mundy_HCI_Cortical_Synap_Neur_Matur_NeuriteSpotCountPerNeuriteLength: CCTE's Synaptogenesis and Neurite Maturation Assay in rat cortical cells for Neurite Spot Count per Neurite Length, Mundy Lab (AID 2284210)
Procedure, shortened: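 Rat primary cortical cultures, AraC added at DIV 5 to suppress glia; chemical exposure from DIV 7 to DIV 12. Fixed cells stained for MAP2 and synaptophysin plus Hoechst; synaptophysin puncta per neurite length quantified by high-content imaging, relative to DMSO.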

[5] = CCTE_Mundy_HCI_Cortical_NOG_NeuriteLength: CCTE's Neurite Outgrowth Assay in rat cortical cells for Neurite Length, Mundy Lab (AID 2284213)
Procedure, shortened: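 Neurite length was read by high-content imaging of βIII-tubulin-labelled neurites in rat primary cortical cultures. Activity was fitted relative to DMSO.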

[6] = CCTE_Mundy_HCI_Cortical_Synap_Neur_Matur_NeuriteLength: CCTE's Synaptogenesis and Neurite Maturation Assay in rat cortical cells for Neurite Length, Mundy Lab (AID 2284214)
Procedure, shortened: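 Neurite length in rat primary cortical cultures is imaged after MAP2, synaptophysin and Hoechst staining. Dosing starts DIV 7, ending DIV 12; DMSO serves as negative control and baseline.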

[7] = CCTE_Mundy_HCI_Cortical_Synap_Neur_Matur_NeuriteSpotCountPerNeuron: CCTE's Synaptogenesis and Neurite Maturation Assay in rat cortical cells for Neurite Spot Count per Neuron Count, Mundy Lab (AID 2284215)
Procedure, shortened: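 Rat primary cortical cells received AraC at DIV 5, then chemicals with a media change at DIV 7, and were fixed at DIV 12. Synaptophysin puncta on MAP2-stained neurites per neuron were counted by high-content imaging, fitted relative to DMSO.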

[8] = TAMU_PeakParms_SingleDonor1434_Chronotropy: Texas A&M University (TAMU) 1.5-hr Human Induced Pluripotent Stem Cell (iPSC)-derived Cardiomyocytes Calcium (Ca+2) Flux Assay for Cardiotoxicity: Chronotropy (changes in peak frequency) (AID 2284217); settings: actives raise or lower the signal
Procedure, shortened: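 Beat rate, as mean Ca2+-flux peak frequency, was read from donor 1434 iPSC cardiomyocytes 90 min after exposure to 0.2–100 uM test chemical (0.5% DMSO). Wells that stopped beating were excluded; EC05 from bidirectional DMSO-referenced fitting.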

[9] = CCTE_Mundy_HCI_Cortical_Synap_Neur_Matur_BPCount: CCTE's Synaptogenesis and Neurite Maturation Assay in rat cortical cells for Branch Point Count, Mundy Lab (AID 2284211)
Procedure, shortened: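 Branch point number is quantified by automated imaging of fluorescently labelled neurites and synapses in rat primary cortical neurons exposed from DIV 7 to DIV 12. Activity is analysed relative to DMSO negative control.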

[10] = CCTE_Mundy_HCI_Cortical_NOG_NeuriteCount: CCTE's Neurite Outgrowth Assay in rat cortical cells for Neurite Count, Mundy Lab (AID 2284212);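 further: cells fixed about two days after chemical exposure began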
Procedure, shortened: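 Neurite number per cell from high-content imaging of betaIII-tubulin immunostaining, with Hoechst nuclear counterstain.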

Measured: outcome

OC[C@@H](O)[C@@H](O)[C@H](O)[C@@H](O)CO
inactive: [1] | [2] | [3] | [4] | [5] | [6] | [7] | [8]

CC(CCl)OP(=O)(OC(C)CCl)OC(C)CCl (configuration not stated)
inactive: [1] | [2] | [3] | [4] | [9] | [10] | [5] | [6] | [7]
